# Measured values taken from article PMC7862700, “An all-to-all approach to the identification of sequence-specific readers for epigenetic DNA modifications on cytosine”.
# How the values were obtained:
# Test in all cases: DAPPL (digital affinity profiling via proximity ligation, sequencing); 10 mM Tris-HCl pH 7.5, 50 mM NaCl, 1 mM DTT, 4% glycerol, room temperature, 30 min; GST-TFs on glutathione beads, 16-mer random dsDNA library, 0.1% formaldehyde crosslink after washing; high values mean tight binding
# Settings in all cases: protein: recombinant; tags: N-terminal GST; dsDNA, one strand shown
# GABPA = biological target: T1, GABPA (Homo sapiens, UniProt Q06546 1-454)
# T1 sequence: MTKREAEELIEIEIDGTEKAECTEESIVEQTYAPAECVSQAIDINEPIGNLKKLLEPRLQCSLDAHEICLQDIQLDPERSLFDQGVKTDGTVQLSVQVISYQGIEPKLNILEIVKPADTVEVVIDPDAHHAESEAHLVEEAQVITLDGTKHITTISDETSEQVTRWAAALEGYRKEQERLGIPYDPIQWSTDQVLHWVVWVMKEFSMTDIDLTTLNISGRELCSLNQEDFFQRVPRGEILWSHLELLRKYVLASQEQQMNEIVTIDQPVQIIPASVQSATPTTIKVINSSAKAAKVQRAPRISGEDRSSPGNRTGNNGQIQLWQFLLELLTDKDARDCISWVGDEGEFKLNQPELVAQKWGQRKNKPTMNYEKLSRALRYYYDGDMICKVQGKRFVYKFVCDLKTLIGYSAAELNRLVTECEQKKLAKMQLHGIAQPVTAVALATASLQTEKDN
# Procedure, shortened: (§1)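 Binding signal is each hexamer's read frequency for a factor divided by its frequency in the tag-only sample. The factors were GST-fused human transcription factors from yeast, captured on glutathione beads, DNA-barcoded and pooled with that sample. Pools were incubated with 200 nmole of a random double-stranded 16-mer DNA library in Tris/NaCl/DTT/glycerol buffer at room temperature for 30 min, then washed, crosslinked with 0.1% formaldehyde, proximity-ligated with BsaI/T4 ligase (1 h, 37 °C), PCR-amplified and sequenced on an Illumina NextSeq500.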
# FEV = biological target: T2, FEV (Homo sapiens, UniProt Q99581 1-238)
# T2 sequence: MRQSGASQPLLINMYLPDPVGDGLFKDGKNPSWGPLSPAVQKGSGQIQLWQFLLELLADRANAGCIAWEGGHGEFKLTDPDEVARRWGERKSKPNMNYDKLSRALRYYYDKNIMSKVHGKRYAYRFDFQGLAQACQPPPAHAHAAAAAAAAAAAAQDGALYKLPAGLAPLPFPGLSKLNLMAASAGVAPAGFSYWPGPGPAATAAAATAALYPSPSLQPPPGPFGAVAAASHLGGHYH
# Procedure, shortened: as §1
# SPIC = biological target: T3, SPIC (Homo sapiens, UniProt Q8N5J4 1-248)
# T3 sequence: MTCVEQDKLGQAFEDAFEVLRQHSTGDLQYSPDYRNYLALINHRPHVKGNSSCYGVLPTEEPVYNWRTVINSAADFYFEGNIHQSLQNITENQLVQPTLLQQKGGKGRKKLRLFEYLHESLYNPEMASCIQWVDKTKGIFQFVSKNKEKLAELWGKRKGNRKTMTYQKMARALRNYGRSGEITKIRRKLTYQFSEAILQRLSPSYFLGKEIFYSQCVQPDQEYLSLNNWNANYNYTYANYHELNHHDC
# Procedure, shortened: as §1
# ELF4 = ELF4 (Homo sapiens, UniProt Q99607 1-663)
# ELF4, sequence (Q99607 whole entry): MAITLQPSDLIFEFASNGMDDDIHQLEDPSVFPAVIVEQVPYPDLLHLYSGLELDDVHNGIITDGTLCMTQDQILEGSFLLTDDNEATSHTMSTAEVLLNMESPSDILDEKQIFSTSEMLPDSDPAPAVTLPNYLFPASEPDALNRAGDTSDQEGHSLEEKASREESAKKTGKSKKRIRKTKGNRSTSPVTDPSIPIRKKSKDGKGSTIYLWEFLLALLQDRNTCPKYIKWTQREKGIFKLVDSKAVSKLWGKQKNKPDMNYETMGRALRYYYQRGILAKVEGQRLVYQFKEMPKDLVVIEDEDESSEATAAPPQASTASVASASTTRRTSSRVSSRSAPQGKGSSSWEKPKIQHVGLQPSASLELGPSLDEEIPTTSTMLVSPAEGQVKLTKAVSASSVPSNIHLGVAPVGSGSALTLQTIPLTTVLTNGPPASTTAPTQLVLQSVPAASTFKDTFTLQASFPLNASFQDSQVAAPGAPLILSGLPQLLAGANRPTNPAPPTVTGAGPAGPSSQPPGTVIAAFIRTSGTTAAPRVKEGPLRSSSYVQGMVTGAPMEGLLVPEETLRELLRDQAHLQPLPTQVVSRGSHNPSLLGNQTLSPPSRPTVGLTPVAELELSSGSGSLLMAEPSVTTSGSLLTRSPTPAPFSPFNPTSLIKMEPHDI
# Procedure, shortened: as §1
# ETV2 = biological target: T4, ETV2 (Homo sapiens, UniProt O00321 1-342)
# T4 sequence: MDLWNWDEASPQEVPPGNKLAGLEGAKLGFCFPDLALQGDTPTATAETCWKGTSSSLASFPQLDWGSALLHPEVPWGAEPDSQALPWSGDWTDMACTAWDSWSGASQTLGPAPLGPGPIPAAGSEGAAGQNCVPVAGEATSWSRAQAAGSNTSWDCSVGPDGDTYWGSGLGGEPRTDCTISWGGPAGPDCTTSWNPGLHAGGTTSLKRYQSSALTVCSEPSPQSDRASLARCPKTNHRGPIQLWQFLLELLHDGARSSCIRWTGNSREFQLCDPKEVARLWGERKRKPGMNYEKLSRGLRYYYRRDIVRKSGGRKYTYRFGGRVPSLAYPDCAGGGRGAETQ
# Procedure, shortened: as §1
# CRX = CRX (Homo sapiens, UniProt O43186 1-299)
# CRX, sequence (O43186 whole entry): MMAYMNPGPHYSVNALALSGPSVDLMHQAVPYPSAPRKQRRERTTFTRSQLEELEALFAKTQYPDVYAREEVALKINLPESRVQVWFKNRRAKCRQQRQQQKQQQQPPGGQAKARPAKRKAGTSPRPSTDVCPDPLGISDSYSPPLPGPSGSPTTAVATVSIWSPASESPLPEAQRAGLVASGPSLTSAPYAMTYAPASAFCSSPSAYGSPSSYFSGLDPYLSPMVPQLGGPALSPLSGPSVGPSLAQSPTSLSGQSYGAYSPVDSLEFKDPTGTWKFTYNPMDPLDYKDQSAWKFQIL
# Procedure, shortened: as §1
# ETS2 = biological target: T5, ETS2 (Homo sapiens, UniProt P15036 1-469)
# T5 sequence: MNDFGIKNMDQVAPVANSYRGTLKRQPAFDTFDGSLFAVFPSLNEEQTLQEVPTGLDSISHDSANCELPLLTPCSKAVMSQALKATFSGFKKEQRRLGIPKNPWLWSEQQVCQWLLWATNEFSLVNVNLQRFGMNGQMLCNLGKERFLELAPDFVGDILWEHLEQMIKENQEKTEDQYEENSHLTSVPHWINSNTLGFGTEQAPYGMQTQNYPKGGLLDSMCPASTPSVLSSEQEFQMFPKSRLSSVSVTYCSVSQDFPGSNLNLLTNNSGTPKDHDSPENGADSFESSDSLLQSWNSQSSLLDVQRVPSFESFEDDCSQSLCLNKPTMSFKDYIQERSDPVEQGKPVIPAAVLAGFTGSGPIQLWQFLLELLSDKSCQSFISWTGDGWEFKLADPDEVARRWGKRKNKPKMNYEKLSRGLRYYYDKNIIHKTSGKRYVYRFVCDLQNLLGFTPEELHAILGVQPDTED
# Procedure, shortened: as §1
# ETV7 = biological target: T6, ETV7 (Homo sapiens, UniProt Q9Y603 1-341)
# T6 sequence: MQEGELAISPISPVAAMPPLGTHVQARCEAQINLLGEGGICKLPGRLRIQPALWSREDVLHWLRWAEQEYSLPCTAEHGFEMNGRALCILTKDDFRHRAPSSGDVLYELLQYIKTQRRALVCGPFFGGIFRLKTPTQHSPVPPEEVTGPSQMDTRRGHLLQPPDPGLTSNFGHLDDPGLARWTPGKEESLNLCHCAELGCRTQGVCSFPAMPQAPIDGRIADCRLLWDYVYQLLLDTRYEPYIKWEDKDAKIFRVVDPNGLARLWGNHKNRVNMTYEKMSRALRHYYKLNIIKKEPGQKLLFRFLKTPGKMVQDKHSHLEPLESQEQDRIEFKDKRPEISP
# Procedure, shortened: as §1
# ELF5 = biological target: T7, ELF5 (Homo sapiens, UniProt Q9UKW6-2 1-255)
# T7 sequence: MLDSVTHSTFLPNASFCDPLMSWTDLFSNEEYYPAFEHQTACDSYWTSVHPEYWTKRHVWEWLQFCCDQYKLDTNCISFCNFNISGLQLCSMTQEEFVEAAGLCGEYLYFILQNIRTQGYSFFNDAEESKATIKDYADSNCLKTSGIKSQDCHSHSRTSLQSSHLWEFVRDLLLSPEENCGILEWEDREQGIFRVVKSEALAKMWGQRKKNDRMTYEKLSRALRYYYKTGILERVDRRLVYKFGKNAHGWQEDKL
# Procedure, shortened: as §1
# ELF1 = ELF1 (Homo sapiens, UniProt P32519 1-619)
# ELF1, sequence (P32519 whole entry): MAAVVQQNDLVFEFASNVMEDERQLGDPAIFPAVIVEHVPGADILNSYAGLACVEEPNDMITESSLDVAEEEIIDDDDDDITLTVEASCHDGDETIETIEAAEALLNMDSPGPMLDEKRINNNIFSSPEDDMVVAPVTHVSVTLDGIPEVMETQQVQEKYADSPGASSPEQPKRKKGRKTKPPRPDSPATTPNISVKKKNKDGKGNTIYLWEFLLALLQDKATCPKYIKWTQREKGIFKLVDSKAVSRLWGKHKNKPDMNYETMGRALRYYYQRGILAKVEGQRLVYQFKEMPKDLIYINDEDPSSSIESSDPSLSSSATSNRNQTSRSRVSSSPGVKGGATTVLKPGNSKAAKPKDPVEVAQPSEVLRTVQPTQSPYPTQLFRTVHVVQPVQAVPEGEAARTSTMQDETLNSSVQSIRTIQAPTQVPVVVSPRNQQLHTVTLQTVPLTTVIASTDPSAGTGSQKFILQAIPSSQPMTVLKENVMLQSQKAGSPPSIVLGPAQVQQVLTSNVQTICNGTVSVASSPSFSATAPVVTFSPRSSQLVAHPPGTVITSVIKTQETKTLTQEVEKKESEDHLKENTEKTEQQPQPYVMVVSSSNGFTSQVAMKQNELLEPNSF
# Procedure, shortened: as §1
# ELK3 = biological target: T8, ELK3 (Homo sapiens, UniProt P41970 1-407)
# T8 sequence: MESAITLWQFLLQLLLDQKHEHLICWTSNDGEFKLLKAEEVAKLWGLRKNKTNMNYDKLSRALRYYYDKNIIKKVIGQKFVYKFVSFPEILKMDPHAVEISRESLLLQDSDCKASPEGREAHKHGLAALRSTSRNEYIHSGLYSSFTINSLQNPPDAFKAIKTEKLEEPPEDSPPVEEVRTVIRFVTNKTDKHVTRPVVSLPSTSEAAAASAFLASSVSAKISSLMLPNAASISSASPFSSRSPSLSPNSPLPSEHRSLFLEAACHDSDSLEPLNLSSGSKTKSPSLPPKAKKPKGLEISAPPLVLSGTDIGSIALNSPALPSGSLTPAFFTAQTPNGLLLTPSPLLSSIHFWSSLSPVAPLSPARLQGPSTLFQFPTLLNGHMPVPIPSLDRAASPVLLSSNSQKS
# Procedure, shortened: as §1
# ELK4 = biological target: T9, ELK4 (Homo sapiens, UniProt P28324-2 1-405)
# T9 sequence: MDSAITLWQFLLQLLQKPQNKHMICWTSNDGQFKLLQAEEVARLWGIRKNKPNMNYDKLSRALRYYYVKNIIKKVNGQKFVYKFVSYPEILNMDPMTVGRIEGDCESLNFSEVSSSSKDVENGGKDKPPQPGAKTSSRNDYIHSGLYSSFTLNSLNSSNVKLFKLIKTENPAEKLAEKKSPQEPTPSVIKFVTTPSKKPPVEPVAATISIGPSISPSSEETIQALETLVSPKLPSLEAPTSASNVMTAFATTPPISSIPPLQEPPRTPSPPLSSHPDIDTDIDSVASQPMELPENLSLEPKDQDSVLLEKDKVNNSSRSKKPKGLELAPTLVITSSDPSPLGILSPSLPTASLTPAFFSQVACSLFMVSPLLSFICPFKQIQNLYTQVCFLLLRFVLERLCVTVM
# Procedure, shortened: as §1
# ETV1 = ETV1 (Homo sapiens, UniProt P50549 1-477)
# ETV1, sequence (P50549 whole entry): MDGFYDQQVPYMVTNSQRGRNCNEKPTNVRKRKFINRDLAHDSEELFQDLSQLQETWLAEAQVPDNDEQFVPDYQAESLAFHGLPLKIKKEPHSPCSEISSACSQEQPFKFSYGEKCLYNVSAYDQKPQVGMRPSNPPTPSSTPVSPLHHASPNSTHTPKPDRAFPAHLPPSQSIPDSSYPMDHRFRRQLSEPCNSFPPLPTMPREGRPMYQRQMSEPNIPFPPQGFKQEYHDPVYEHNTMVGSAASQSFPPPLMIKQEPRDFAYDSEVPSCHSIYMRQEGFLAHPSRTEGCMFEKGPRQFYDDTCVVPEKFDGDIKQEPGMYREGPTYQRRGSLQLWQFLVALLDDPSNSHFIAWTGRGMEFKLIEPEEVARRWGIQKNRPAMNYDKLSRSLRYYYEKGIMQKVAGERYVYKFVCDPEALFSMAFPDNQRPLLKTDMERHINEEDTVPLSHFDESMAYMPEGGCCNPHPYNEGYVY
# Procedure, shortened: as §1
# ETV3L = biological target: T10, ETV3L (Homo sapiens, UniProt Q6ZN32 1-361)
# T10 sequence: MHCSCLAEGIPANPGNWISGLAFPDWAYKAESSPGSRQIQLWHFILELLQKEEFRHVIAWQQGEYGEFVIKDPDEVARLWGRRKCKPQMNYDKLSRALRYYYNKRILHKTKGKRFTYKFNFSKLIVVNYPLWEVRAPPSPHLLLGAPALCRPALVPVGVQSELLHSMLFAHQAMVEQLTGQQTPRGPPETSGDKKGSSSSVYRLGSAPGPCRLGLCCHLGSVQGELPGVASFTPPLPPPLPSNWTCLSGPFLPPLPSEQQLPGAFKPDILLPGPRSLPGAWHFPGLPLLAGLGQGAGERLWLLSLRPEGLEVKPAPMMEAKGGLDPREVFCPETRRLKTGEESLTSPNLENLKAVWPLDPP
# Procedure, shortened: as §1
# SPDEF = biological target: T11, SPDEF (Homo sapiens, UniProt O95238 1-335)
# T11 sequence: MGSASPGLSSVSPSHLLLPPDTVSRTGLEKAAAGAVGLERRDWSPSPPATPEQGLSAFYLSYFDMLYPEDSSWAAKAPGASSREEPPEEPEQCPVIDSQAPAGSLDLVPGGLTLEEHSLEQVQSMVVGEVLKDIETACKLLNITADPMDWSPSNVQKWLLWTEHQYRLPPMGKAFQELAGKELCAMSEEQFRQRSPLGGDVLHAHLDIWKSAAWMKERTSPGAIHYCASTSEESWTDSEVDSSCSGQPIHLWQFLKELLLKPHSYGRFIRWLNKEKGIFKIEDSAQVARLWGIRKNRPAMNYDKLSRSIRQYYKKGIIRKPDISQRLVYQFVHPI
# Procedure, shortened: as §1
# ETV3 = biological target: T12, ETV3 (Homo sapiens, UniProt P41162-2 1-143)
# T12 sequence: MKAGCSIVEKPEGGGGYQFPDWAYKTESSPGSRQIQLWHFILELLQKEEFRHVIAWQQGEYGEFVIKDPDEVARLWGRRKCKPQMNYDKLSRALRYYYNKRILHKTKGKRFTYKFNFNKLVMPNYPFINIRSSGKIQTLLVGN
# Procedure, shortened: as §1
Sequence,binding signal (GABPA),binding signal (FEV),binding signal (SPIC),binding signal (ELF4),binding signal (ETV2),binding signal (CRX),binding signal (ETS2),binding signal (ETV7),binding signal (ELF5),binding signal (ELF1),binding signal (ELK3),binding signal (ELK4),binding signal (ETV1),binding signal (ETV3L),binding signal (SPDEF),binding signal (ETV3)
AAAGGC,"1.1 fold enrichment (6-mer frequency, TF over GST control)","1.01 fold enrichment (6-mer frequency, TF over GST control)","1 fold enrichment (6-mer frequency, TF over GST control)","1.04 fold enrichment (6-mer frequency, TF over GST control)","1.04 fold enrichment (6-mer frequency, TF over GST control)","1.03 fold enrichment (6-mer frequency, TF over GST control)","1 fold enrichment (6-mer frequency, TF over GST control)","1.03 fold enrichment (6-mer frequency, TF over GST control)","1 fold enrichment (6-mer frequency, TF over GST control)",–,–,–,–,–,–,–
CGCCAC,"1.04 fold enrichment (6-mer frequency, TF over GST control)","1.11 fold enrichment (6-mer frequency, TF over GST control)","1.02 fold enrichment (6-mer frequency, TF over GST control)","1.03 fold enrichment (6-mer frequency, TF over GST control)",–,–,–,–,"1.05 fold enrichment (6-mer frequency, TF over GST control)","1.08 fold enrichment (6-mer frequency, TF over GST control)","1.04 fold enrichment (6-mer frequency, TF over GST control)","1.07 fold enrichment (6-mer frequency, TF over GST control)","1.06 fold enrichment (6-mer frequency, TF over GST control)","1.03 fold enrichment (6-mer frequency, TF over GST control)","1.05 fold enrichment (6-mer frequency, TF over GST control)","1.02 fold enrichment (6-mer frequency, TF over GST control)"
